The record followed here is PubChem BioAssay (Tox21).

Records with an inconclusive call do not appear. Where a call stands in place of a potency, no number is given. Values without a mark were called inactive. Activity calls are given as the source filed them. The call rests on the fitted dose curve; in most records, active means well fitted activation curve with a large enough effect in the signal ratio in the repeat runs (not every such curve was filed as active); inconclusive means weak or mixed curves, or effect the other way; inactive means no such curve, though single readings can be large or run the other way; the % refers to the signal ratio.
Potency means the concentration at half of the fitted maximal effect.

The test in a line: qHTS assay for small molecule agonists of the antioxidant response element (ARE) signaling pathway (AID 743202). The conditions noted are these: HepG2 ARE-bla reporter, beta-lactamase FRET, 16 h; series mostly up to 73.3 µM. The text has this:
U.S. Tox21 Program National Center for Advancing Translational Sciences [NCATS] NIH Chemical Genomics Center [NCGC] U.S. Environmental Protection Agency [EPA] National Institutes of Environmental Health Sciences [NIEHS] National Toxicology Program [NTP] U.S. Food and Drug Administration [FDA] Tox21 Assay Overview: Oxidative stress has been implicated in the pathogenesis of a variety of diseases ranging from cancer to neurodegeneration. The antioxidant response element (ARE) signaling pathway plays an important role in the amelioration of oxidative stress. The CellSensor ARE-bla HepG2 cell line (Invitrogen) can be used for analyzing the Nrf2/antioxidant response signaling pathway. Nrf2 (NF-E2-related factor 2) and Nrf1 are transcription factors that bind to AREs and activate these genes. The CellSensor ARE-bla Hep G2 cell line contains a beta-lactamase reporter gene under control of the Antioxidant Response Element (ARE) stably integrated into HepG2 cells. The activation of the report gene under culture conditions can be detected by fluorescence intensity. This cell line has been used to screen the Tox21 10K compound library to identify agonists that induce oxidative stress.
Tox21 Assay Protocol Summary: The ARE-bla cells were dispensed at 2,000 cells/5 ul/well in 1536-well black wall/clear bottom plates using a Multidrop dispenser. After the assay plates were incubated at a 37 C/5% CO2 incubator for 5 hours, 23 nL of compounds dissolved in DMSO, positive controls or DMSO only was transferred to the assay plate by a pin tool. The plates were incubated at 37 C for 16 hours. After 1 uL of LiveBLAzer B/G FRET substrate was added using a Flying Reagent Dispenser, the plates were incubated at room temperature for 2 hours, and fluorescence intensity was measured by an Envision plate reader.
Background: Quantitative high-throughput screening tests each substance at several concentrations.
`COc1ccc(/C(C)=C/C(=O)O)c(OC)c1`: the Potency result is “inactive”.

Take `COC(=O)C(C)(C)C`: the Potency entry is “inactive”.

Turning to `CCOC(OCC)OCC`, the Potency entry is “inactive”.

Consider `CO[C@@H]1[C@@H](O[C@@H]2O[C@H](C)[C@@H](O[C@H]3C[C@@](C)(O)[C@@H](O)[C@H](C)O3)[C@H](N(C)C)[C@H]2O)[C@@H](CC=O)C[C@@H](C)[C@@H](O[C@@H]2CC[C@H](N(C)C)[C@@H](C)O2)/C=C/C=C/C[C@@H](C)OC(=O)C[C@H]1OC(C)=O`, for which the Potency entry is “inactive”.

Consider `CC(=O)Oc1cccc2c1C(=O)c1c(OC(C)=O)cc(C(=O)O)cc1C2=O`, for which the Potency was 15 µM (active).

On to `CC(=O)Nc1ccccc1O`, for which the Potency was 27.3 µM (active).

For the compound `Cc1cc(C)n(CO)n1`, the Potency result was “inactive”.

For the compound `O=c1[nH][nH]c2ccccc12`, the Potency entry is “inactive”.

On to `C=CC(=O)NC(C)(C)C`, for which the Potency result was “inactive”.

Regarding `CC(=O)OCC(=O)[C@@]1(O)CC[C@H]2[C@@H]3CCC4=CC(=O)C=C[C@]4(C)[C@@]3(F)[C@@H](O)C[C@@]21C`, the Potency entry is “inactive”.

As to `c1ccc(-c2ccc(-c3ccccc3)cc2)cc1`, the Potency result was “inactive”.

With `CCCc1ccc(OC)cc1`, the Potency result was “inactive”.

For `CCOc1ccc2c(c1)C(C)CC(C)(C)N2` (stereo not given), the Potency result was “inactive”.

In the case of `CC(CCl)OC(C)CCl` (stereo not given), the Potency result is “inactive”.

With `C=C(C)C(=O)OCCCCCCCCCCOC(=O)C(=C)C`, the Potency result is “inactive”.

In the case of `CO[C@@H]1COCC[C@@H]1N[C@@H]1CC[C@@](C(=O)N2CCc3ncc(C(F)(F)F)cc3C2)(C(C)C)C1`, the Potency result was “inactive”.

For `Clc1cccc(C(c2ccc3nc[nH]c3c2)n2ccnc2)c1` (stereo not given), the Potency result is “inactive”.

`O=C(c1ccco1)N1CCNCC1`: the Potency result was “inactive”.

Consider `CC(C)Oc1ccccc1O`, for which the Potency entry is “inactive”.

`CC(=O)Nc1ccn(C2COC(COC(=O)c3ccccc3)O2)c(=O)n1` (stereo not given): the Potency entry is “inactive”.

Consider `CC(COc1ccccc1)NC(C)C(O)c1ccc(O)cc1` (stereo not given), for which the Potency entry is “inactive”.

As for `Cc1ccc(S(=O)(=O)NC(=O)NC2CCCC2)cc1`, the Potency entry was “inactive”.

Turning to `CCCCCCCCCCCCSCCOCCO`, the Potency entry is “inactive”.

For `OCCCO`, the Potency result is “inactive”.

As for `CC(C)CCCCCCCOC(=O)c1ccc(C(=O)OCCCCCCCC(C)C)c(C(=O)OCCCCCCCC(C)C)c1`, the Potency entry is “inactive”.

With `Clc1ccccc1-c1nc(-c2ccncc2)no1`, the Potency is 1.68 µM (active).

For the compound `COC=O`, the activation is -6.55% [at 8.36 µM].

On to `CC(C(=O)O)c1ccc(/C=C2\CCCCC2=O)cc1` (stereo not given), for which the Potency is 29.8 µM (active).

`[O-][n+]1ccc(Cl)cc1`: the Potency entry was “inactive”.

As for `COc1cc(CNC(=O)CCCC/C=C/C(C)C)ccc1O`, the Potency was 47.3 µM (active).

Regarding `CC(C)CC(C)(C)C`, the Potency entry is “inactive”.

For the compound `O=C(OCCOCCOCCOC(=O)c1ccccc1)c1ccccc1`, the Potency entry was “inactive”.

On to `Oc1ccc(Oc2ccccc2)cc1`, for which the Potency is 18.3 µM (active).

Take `O=C(O)c1c2ccccc2cc2ccccc12`: the Potency result was “inactive”.

Regarding `CCOc1ccc(NC(C)=O)cc1N`, the Potency result is “inactive”.

In the case of `O=C(Nc1ccccc1)c1cc([N+](=O)[O-])ccc1Cl`, the Potency is 7.7 µM (active).

Consider `CCC(=O)O[C@@H]1C[C@H]2CC[C@]1(C)C2(C)C`, for which the Potency entry is “inactive”.

`O=C(O)c1ccc2cc(O)ccc2c1`: the Potency entry was “inactive”.

`C[C@H]1C[C@H]2[C@@H]3CCC4=CC(=O)C=C[C@]4(C)[C@@]3(F)[C@@H](O)C[C@]2(C)[C@@]1(O)C(=O)COP(=O)(O)O`: the Potency entry is “inactive”.

Consider `CCOc1ccccc1O`, for which the Potency entry is “inactive”.
